Source: PubChem BioAssay (Tox21)
Several values for one entry are separate records, joined by “and”; a condition that tells them apart may be missing. Equal values may be shown once. Unmarked numbers belong to inactive results. Records with an inconclusive call do not appear. Where a call stands in place of a potency, no number is given. Activity calls are given as the source filed them. Unless noted, calls come from the whole dose curve; as a rule, active = well fitted curve in the direction sought with a large enough effect in the repeat runs; inconclusive = weak or mixed curves; inactive = flat fitted curve, though single readings scatter.

Columns and labels:
[1] = qHTS assay to test for compound auto fluorescence at 535 nm (green) in HEK293 cells (AID 720680)
[2] = qHTS assay to test for compound auto fluorescence at 460 nm (blue) in HEK293 cell free culture (AID 720681)
Procedure, shortened: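 Blue fluorescence (Ex 405/Em 460 nm, triamterene-equivalent) was read immediately after pin transfer of compound or DMSO into medium (DMEM, 10% FBS) without cells.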

[3] = qHTS assay to test for compound auto fluorescence at 535 nm (green) in HEK293 cell free culture (AID 720682)
Procedure, shortened: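 DMEM + 10% FBS, cell-free; cpd or DMSO pinned in; Ex485/Em535 read; output as fluorescein-equivalent signal.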

[4] = qHTS assay to test for compound auto fluorescence at 590 nm (red) in HEK293 cell free culture (AID 720683)
Procedure, shortened: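 Red-channel autofluorescence of compounds in culture medium (DMEM, 10% FBS), no cells, measured at 540/590 nm. Rose Bengal sodium is the reference fluorophore for equivalence.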

[5] = qHTS assay to test for compound auto fluorescence at 590 nm (red) in HepG2 cell free culture (AID 720684)
Procedure, shortened: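 Steps: dispense MEM/10% FBS medium, no cells; pin compound or DMSO vehicle; read red channel, Ex/Em 540/590 nm. Output given as Rose Bengal sodium equivalents.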

[6] = qHTS assay to test for compound auto fluorescence at 460 nm (blue) in HepG2 cell free culture (AID 720685)
Procedure, shortened: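 Compound (23 nL) or DMSO pinned into cell-free MEM with 10% FBS; blue fluorescence read at 405/460 nm excitation/emission, expressed as auto-fluorescence equivalency to triamterene.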

[7] = qHTS assay to test for compound auto fluorescence at 535 nm (green) in HepG2 cell free culture (AID 720686)
[8] = qHTS assay to test for compound auto fluorescence at 460 nm (blue) in HepG2 cells (AID 720687)
Procedure, shortened: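 Blue-channel autofluorescence (Ex/Em 405/460 nm, triamterene-equivalent) was measured after 1 hr compound exposure at 37 C, 5% CO2. Cells were HepG2, plated overnight at 37 C in MEM plus 10% FBS.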

[9] = target: Glucocorticoid receptor (Homo sapiens) (UniProt P04150); assay: qHTS assay to identify small molecule agonists of the glucocorticoid receptor (GR) signaling pathway (AID 720691; active = well fitted activation curve with a large enough effect in the signal ratio in the repeat runs, not every such curve was filed as active; the % refers to the signal ratio)
Procedure, shortened: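 qHTS in GR-bla HeLa cells: 4 h settling at 37 C/5% CO2, 18 h compound incubation at 37 C, 2 h LiveBLAzer B/G FRET substrate at room temperature, fluorescence intensity measured.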

[10] = target: Glucocorticoid receptor (Homo sapiens) (UniProt P04150); assay: qHTS assay to identify small molecule antagonists of the glucocorticoid receptor (GR) signaling pathway (AID 720692; active = well fitted inhibition curve with a large enough effect in the signal ratio in the repeat runs, not every such curve was filed as active; the % refers to the signal ratio; note: potency is the fitted concentration of half-maximal effect)
Procedure, shortened: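 Inhibition of glucocorticoid signalling is measured in HeLa cells with a GRE-controlled beta-lactamase reporter; cells are co-treated with compound and 5 nM dexamethasone (final) for 18 h before FRET substrate readout.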

Glucocorticoid receptor (Homo sapiens), sequence (P04150 whole entry, looked up): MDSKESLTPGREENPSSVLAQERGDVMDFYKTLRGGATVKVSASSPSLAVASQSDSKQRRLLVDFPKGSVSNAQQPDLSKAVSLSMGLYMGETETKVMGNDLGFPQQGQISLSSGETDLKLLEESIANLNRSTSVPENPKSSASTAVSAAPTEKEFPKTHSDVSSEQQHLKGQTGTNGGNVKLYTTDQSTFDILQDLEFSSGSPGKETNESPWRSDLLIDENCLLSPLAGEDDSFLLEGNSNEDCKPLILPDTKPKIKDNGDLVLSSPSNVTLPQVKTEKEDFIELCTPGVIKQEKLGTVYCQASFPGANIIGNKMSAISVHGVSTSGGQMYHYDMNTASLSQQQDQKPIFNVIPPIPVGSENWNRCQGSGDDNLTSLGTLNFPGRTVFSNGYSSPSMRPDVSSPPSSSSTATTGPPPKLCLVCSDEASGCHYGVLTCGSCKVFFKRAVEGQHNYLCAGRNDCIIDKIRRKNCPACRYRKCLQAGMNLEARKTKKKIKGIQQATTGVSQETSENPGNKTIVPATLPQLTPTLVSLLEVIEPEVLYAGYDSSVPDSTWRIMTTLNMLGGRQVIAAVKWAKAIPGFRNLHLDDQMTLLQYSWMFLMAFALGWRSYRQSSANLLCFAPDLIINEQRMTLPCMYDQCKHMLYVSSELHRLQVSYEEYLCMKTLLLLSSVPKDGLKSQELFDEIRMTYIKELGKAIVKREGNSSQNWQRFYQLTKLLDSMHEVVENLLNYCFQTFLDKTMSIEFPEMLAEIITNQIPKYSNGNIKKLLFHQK

Row | SMILES | outcome [1] | Potency [2] | outcome [3] | outcome [4] | outcome [5] | Potency [6] | outcome [7] | Potency [8] | Potency [9] | Potency [10]
1 | CC(C)CCCC(C)CCO (centres undefined) | inactive | inactive | inactive | inactive | inactive | inactive | inactive | inactive | inactive | inactive
2 | CN1CCN(C2=Nc3ccccc3Sc3ccc(Cl)cc32)CC1 | inactive | inactive | inactive | inactive | inactive | inactive | inactive | inactive | inactive | inactive
3 | Cc1c(Cn2ccnc2)c2ccccc2n1CCC(=O)O | inactive | inactive | inactive | inactive | inactive | inactive | inactive | inactive | inactive | inactive
4 | NC(=S)N/N=C/c1cccnc1 | inactive | inactive | inactive | inactive | inactive | inactive | inactive | inactive | inactive | inactive
5 | Cn1c(N)nc2nc[nH]c2c1=O | inactive | inactive | inactive | inactive | inactive | inactive | inactive | inactive | inactive | inactive
6 | CC(C)(C)c1cc(CCC(=O)OCC(COC(=O)CCc2cc(C(C)(C)C)c(O)c(C(C)(C)C)c2)(COC(=O)CCc2cc(C(C)(C)C)c(O)c(C(C)(C)C)c2)COC(=O)CCc2cc(C(C)(C)C)c(O)c(C(C)(C)C)c2)cc(C(C)(C)C)c1O | inactive | inactive | inactive | inactive | inactive | inactive | inactive | inactive | inactive | inactive
7 | N#Cc1cc2ccccc2c2ccccc12 | inactive | inactive | inactive | inactive | inactive | inactive | inactive | inactive | inactive | inactive
8 | CC(C)c1cccc(C(C)C)c1NC(=O)NS(=O)(=O)c1cc(C(C)(C)O)co1 | inactive | inactive | inactive | inactive | inactive | inactive | inactive | inactive | inactive | inactive
9 | CC(=O)OC/C=C/c1ccccc1 | inactive | inactive | inactive | inactive | inactive | inactive | inactive | inactive | inactive | inactive
10 | CC(C)CC=O | inactive | inactive | inactive | inactive | inactive | inactive | inactive | inactive | inactive | inactive
11 | CCCC(C)C | inactive | inactive | inactive | inactive | inactive | inactive | inactive | inactive | inactive | inactive
12 | O=C(O)Cn1c(C(=O)Nc2nc(-c3ccccc3Cl)cs2)cc2ccccc21 | inactive | inactive | inactive | inactive | inactive | inactive | inactive | inactive | inactive | inactive
13 | CC[C@H](C)[C@H](N)C(=O)O | inactive | inactive | inactive | inactive | inactive | inactive | inactive | – | inactive | –
14 | CCOC(=S)SSC(=S)OCC | inactive | inactive | inactive | inactive | inactive | inactive | inactive | – | inactive | inactive
15 | Cc1cccc(C(C)(C)C)c1O | inactive | inactive | inactive | inactive | inactive | inactive | inactive | – | inactive | inactive
16 | O=C(O)Cc1cc(I)c(Oc2ccc(O)c(I)c2)c(I)c1 | inactive | inactive | inactive | inactive | inactive | inactive | inactive | – | inactive | 9.1 µM (active) and 3.47 µM (active)
17 | CN(C)CC/C=C1\c2ccccc2COc2ccccc21 | inactive | inactive | inactive | inactive | inactive | inactive | inactive | inactive | inactive | inactive
18 | CCCCCCc1ccc(N)cc1 | inactive | inactive | inactive | inactive | inactive | inactive | inactive | – | inactive | inactive
19 | CC(=O)NCCCS(=O)(=O)O | inactive | inactive | inactive | inactive | inactive | inactive | inactive | – | inactive | –
20 | C=CCCCCCC | inactive | inactive | inactive | inactive | inactive | inactive | inactive | – | inactive | inactive
21 | CC/C(=C\C(=N/O)C(N)=O)C(C)[N+](=O)[O-] (centres undefined) | inactive | inactive | inactive | inactive | inactive | inactive | inactive | inactive | inactive | inactive
22 | ClC(Cl)(Cl)c1ccc(C(Cl)(Cl)Cl)cc1 | inactive | inactive | inactive | inactive | inactive | inactive | inactive | – | inactive | inactive
23 | CC(=O)CC(=O)c1ccccc1 | inactive | inactive | inactive | inactive | inactive | inactive | inactive | – | inactive | inactive
